From PubChem BioAssay AID504340 (NMMLSC, 2011)

Test: yeast TOR pathway CIT2-GFP reporter retest – flow cytometry, third cherry pick, single plex, confirmation (AID 504340);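 note: median GFP fluorescence over all cells with no mother versus daughter split; sample signal as a ratio to the plate DMSO mean so 100% equals DMSO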
Settings: S. cerevisiae CIT2-GFP strain, 3 h, at 10 µM, stronger effect = higher value;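 active = GFP response above 150% of the DMSO control; inconclusive = Under 70 cell events counted for a yeast strain; inactive = the rest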

GFP response vs DMSO, inactive:
CCCCC(=O)NCCc1cc2c(OC)ccc(OC)c2[nH]c1=O 96.1%
CCCC(=O)Nn1cnc2c(c1=O)C1(CCCCC1)Cc1ccccc1-2 94.5%
O=C(/C=C/Nc1cccc(O)c1)c1ccccc1 111%
COCCNc1nc(N)c([N+](=O)[O-])c(Nc2ccc(F)cc2)n1 101%
CCOC(=O)CS(=O)(=O)c1nc(-c2ccccc2)cc(C(F)(F)F)n1 111%
Cc1ccc(Nc2cc(=O)[nH]c(=O)[nH]2)cc1C 104%
Cc1nc(Nc2ccc(Cl)cc2)c(C#N)c(=O)[nH]1 107%
CNc1nc(C)c([N+](=O)[O-])c(Nc2ccc(OC)cc2)n1 97.7%
CCC(C)Nc1nc(N)c([N+](=O)[O-])c(Nc2ccccc2OC)n1 (configuration not stated) 114%
CSc1ccccc1OCc1cc(C(=O)N2CCN(C)C(c3ccccc3)C2)no1 (configuration not stated) 99.3%
COc1ccccc1-c1cc(C(F)(F)F)nc(S(C)(=O)=O)n1 106%
O=C1c2ccccc2C(=O)c2c1cccc2N(CCO)CCO 92.8%
COc1cc(OC)cc(C(=O)Nc2ccc(-c3nc4ccccc4o3)cc2)c1 112%
Cc1cccc(Nc2cc(=O)[nH]c(=O)[nH]2)c1 94.5%
Nc1c(C(=O)O)ccc2c1C(=O)c1ccccc1C2=O 101%
N#Cc1c(N)nc(N)nc1Nc1ccc(Br)cc1 99.3%
CCC(=O)Nn1cnc2c(c1=O)C1(CCCCC1)Cc1ccccc1-2 99.3%
CC(=O)Nc1ccc(-c2nc3ccccc3o2)cc1 99.3%
O=C(Nc1ccccc1)ON=C1c2ccccc2-c2ccccc21 112%
CCc1c(C)nc2c(OC)cccc2c1Cl 97.7%
O=C(N/N=C/c1ccccc1F)c1cccc2ccccc12 104%
O=C(N/N=C/c1ccccc1)c1cccc2ccccc12 97.7%
